# Assay results from PubChem BioAssay (NCI).
# Compounds without any hit were thinned out: in the full panel of roughly 83,000, 20% have a hit.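 The test compound was applied at a single concentration to cells in 96-well plates for 48 hours, and percent growth was recorded.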 The source made the active and inactive calls. How the source made its calls: active means growth percent below 10; inactive means the rest.
# Test system: EKVX NSCLC
# Assay: NCI-60 one-dose screen, 48 h (100 = growth as untreated, 0 = no growth, -100 = all killed)
# Conditions: 10 µM unless noted
row,Structure (SMILES),growth
1,CC(C)C1=NOC(=O)C1=Cc1cn(-c2ccco2)nc1-c1ccccc1,99.6% (inactive)
2,COc1cc(Cl)cc(-c2nn(C(=O)NS(=O)(=O)c3ccccc3)cc2-c2ccncc2)c1,61.2% (inactive)
3,C=C(C)[C@@H]1CC[C@]2(COCCC#N)CC[C@]3(C)[C@H](CC[C@@H]4[C@@](C)(CCCNCCC#N)[C@H](C(=C)C)CC[C@]43C)[C@@H]12,92.9% [100 µM] (inactive)
4,COc1ccc(N(c2nc(-c3ccc([N+](=O)[O-])cc3)cs2)C(C)C)cc1,65.8% (inactive)
5,NS(=O)(=O)c1ccc(CCN2C(=O)/C(=C\c3ccccc3)C=C2c2ccc(Cl)cc2)cc1,88.5% (inactive)
6,O=C1C(Cl)=C(Nc2ccc3cn[nH]c3c2)C(=O)c2ccccc21,-64.7% (active)
7,CC(C)c1ccc(C(=O)Nc2sc3c(c2C#N)CCC(=O)C3)cc1,7.96% (active)
8,Cc1ccc2c(c1)/C(=N\N=C/c1cn(C(C)C)c3ccccc13)C(=O)N2,61.9% (inactive)
9,O=C(C[n+]1ccn(CC(OCc2ccc(Cl)cc2Cl)c2ccc(Cl)cc2Cl)c1)c1ccc(F)cc1 (configuration not stated),-77.8% (active)
10,CCOc1cccc2c(NC(C)CCCN(CC)CC)c(C)cnc12 (configuration not stated),104% (inactive)
11,O=C(Nc1cccc2ccccc12)c1cc2ccccc2cc1O,15% (inactive)
12,Cc1cc(C)nc(SCC(=O)Nc2cccc(N=Cc3ccccc3O)c2)n1,97.9% (inactive)
13,CSc1nc2c(c(=O)n1C)C1(C(=O)N(Cc3ccccc3)c3ccccc31)c1c(nc(SC)n(C)c1=O)N2,100% (inactive)
14,O=C1COCCN1c1ccc(NCc2cn(Cc3ccc(F)cc3)c3ccccc23)cc1,91% (inactive)
15,CCN(CCO)CCC(=O)c1ccc([N+](=O)[O-])cc1,103% (inactive)
16,O=C(Nc1cccc(C2=NCCN2)c1)c1cccc(C(=O)Nc2cccc(C3=NCCN3)c2)c1,88.6% (inactive)
17,CC(C)[C@H]1CCC2=C3CC[C@]45OC(=O)[C@@]6(CCC(C)(C)C[C@H]64)CC[C@@]5(C)[C@]3(C)CC[C@@]21C,88.3% [100 µM] (inactive)
18,COc1ccc(/C=C2\N=C(Nc3ccccc3)N(NC(=O)c3ccccn3)C2=O)cc1,91.5% (inactive)
19,Nc1nnc(CSc2nnc3n(Cc4ccccc4)c(=O)c4c5c(sc4n23)CCCC5)s1,93.2% (inactive)
20,O=C(NCCCNC(=O)OCc1ccc2c(Br)cc(Br)c(O)c2n1)OCc1ccc2c(Br)cc(Br)c(O)c2n1,-5.94% (active)
21,CCn1cc(-c2[nH]c(=S)ncc2-c2ccc(Cl)cc2)c(-c2ccc(Br)cc2)n1,85.7% (inactive)
22,Cc1cccc(C[C@H](NC(=O)Nc2ccc(Cl)cc2F)C(=O)N[C@@H]2C(=O)N3C[C@H](O)C[C@H]3C(=O)N3CCCC[C@H]3C(=O)N[C@@H](C)C(=O)N3C[C@H](C)C[C@H]3C(=O)O[C@H]2C)c1,24.6% (inactive)
23,O=C(NCCCNC(=O)OCc1ccc2cccc(O)c2n1)OCc1ccc2cccc(O)c2n1,79.9% (inactive)
24,CCN(CC)CCCC(C)Nc1ccnc2cc(Cl)c(SCc3ccccc3)cc12 (configuration not stated),3.57% (active)
25,Cc1ccc(C2=C/C(=C/c3ccc(Br)cc3)C(=O)N2CCc2ccc(S(N)(=O)=O)cc2)cc1,92.8% (inactive)

# Test system: SN12C renal
# Assay: as above
# Conditions: 10 µM unless noted
row,Structure (SMILES),growth
1,C=C(C)[C@@H]1CC[C@]2(C(N)=O)CC[C@]3(C)[C@H](CC[C@@H]4[C@@]5(C)CC[C@H](O)C(C)(C)[C@@H]5CC[C@]43C)[C@@H]12,-45.8% [100 µM] (active)
2,CCN1CCN(CC(=O)Nc2nc3ccc(NCc4ccc(Cl)cc4)cc3s2)CC1,68.4% (inactive)
3,COc1cc(C)cc2oc3oc(=O)c(C(=O)c4cc5cc(Br)ccc5o4)cc3c(=O)c12,97.6% (inactive)
4,O=S(=O)(NCCCNc1nccc(-c2c(-c3cccc(F)c3)nc3occn23)n1)c1cccc2ccccc12,43.3% (inactive)
5,CC1(C)[C@@H](NOCCCN)CC[C@]2(C)[C@H]3C(=O)C=C4[C@@H]5C[C@](C)(C(=O)O)CC[C@]5(C)CC[C@@]4(C)[C@]3(C)CC[C@@H]12,-82.8% [100 µM] (active)
6,O=c1[nH]c(CN2CCN(c3cccc(Cl)c3)CC2)nc2cc(Cl)ccc12,89.3% (inactive)
7,COc1cc2c(O)n(CCCN3CCOCC3)c3c4cnc5cccc(c(=O)c3c2cc1OC)c54,14.1% (inactive)
8,CCOC(=O)c1sc2nc(-c3cc(OC)c(OC)c(OC)c3)nc(N3CCOCC3)c2c1C,36% (inactive)
9,Cc1cc(C)c(S(=O)(=O)/N=c2/n(-c3ccccc3)nc3n2CCN3C2=NCCN2)c(C)c1,79.8% (inactive)
10,Cc1ccc(S(=O)(=O)N/N=C2\CC3CCC2(C)C3(C)C)cc1 (configuration not stated),93.5% (inactive)
11,N#C/C(C(=O)c1ccccc1)=C1/C(=O)Nc2ccccc21,93.1% (inactive)
12,CCc1ccc(C2=C/C(=C/c3ccccc3)C(=O)N2CCc2ccc(S(N)(=O)=O)cc2)cc1,101% (inactive)
13,CC(C)C1=NOC(=O)C1=Cc1cn(-c2ccco2)nc1-c1ccccc1,87.4% (inactive)
14,COc1cc(Cl)cc(-c2nn(C(=O)NS(=O)(=O)c3ccccc3)cc2-c2ccncc2)c1,94.5% (inactive)
15,C=C(C)[C@@H]1CC[C@]2(COCCC#N)CC[C@]3(C)[C@H](CC[C@@H]4[C@@](C)(CCCNCCC#N)[C@H](C(=C)C)CC[C@]43C)[C@@H]12,27.9% [100 µM] (inactive)
16,COc1ccc(N(c2nc(-c3ccc([N+](=O)[O-])cc3)cs2)C(C)C)cc1,91.4% (inactive)
17,NS(=O)(=O)c1ccc(CCN2C(=O)/C(=C\c3ccccc3)C=C2c2ccc(Cl)cc2)cc1,90.6% (inactive)
18,O=C1C(Cl)=C(Nc2ccc3cn[nH]c3c2)C(=O)c2ccccc21,-42.9% (active)
19,CC(C)c1ccc(C(=O)Nc2sc3c(c2C#N)CCC(=O)C3)cc1,4.66% (active)

row,Structure (SMILES),growth
1,Cc1ccc2c(c1)/C(=N\N=C/c1cn(C(C)C)c3ccccc13)C(=O)N2,56.4% (inactive)
2,O=C(C[n+]1ccn(CC(OCc2ccc(Cl)cc2Cl)c2ccc(Cl)cc2Cl)c1)c1ccc(F)cc1 (configuration not stated),-93.5% (active)
3,CCOc1cccc2c(NC(C)CCCN(CC)CC)c(C)cnc12 (configuration not stated),95.2% (inactive)
4,O=C(Nc1cccc2ccccc12)c1cc2ccccc2cc1O,7.28% (active)
5,Cc1cc(C)nc(SCC(=O)Nc2cccc(N=Cc3ccccc3O)c2)n1,96.5% (inactive)
6,CSc1nc2c(c(=O)n1C)C1(C(=O)N(Cc3ccccc3)c3ccccc31)c1c(nc(SC)n(C)c1=O)N2,95.1% (inactive)
7,O=C1COCCN1c1ccc(NCc2cn(Cc3ccc(F)cc3)c3ccccc23)cc1,64.3% (inactive)
8,CCN(CCO)CCC(=O)c1ccc([N+](=O)[O-])cc1,107% (inactive)
9,O=C(Nc1cccc(C2=NCCN2)c1)c1cccc(C(=O)Nc2cccc(C3=NCCN3)c2)c1,95.7% (inactive)
10,CC(C)[C@H]1CCC2=C3CC[C@]45OC(=O)[C@@]6(CCC(C)(C)C[C@H]64)CC[C@@]5(C)[C@]3(C)CC[C@@]21C,70.6% [100 µM] (inactive)
11,COc1ccc(/C=C2\N=C(Nc3ccccc3)N(NC(=O)c3ccccn3)C2=O)cc1,94.7% (inactive)
12,Nc1nnc(CSc2nnc3n(Cc4ccccc4)c(=O)c4c5c(sc4n23)CCCC5)s1,91.9% (inactive)
13,O=C(NCCCNC(=O)OCc1ccc2c(Br)cc(Br)c(O)c2n1)OCc1ccc2c(Br)cc(Br)c(O)c2n1,-77.4% (active)
14,CCn1cc(-c2[nH]c(=S)ncc2-c2ccc(Cl)cc2)c(-c2ccc(Br)cc2)n1,85.1% (inactive)
15,Cc1cccc(C[C@H](NC(=O)Nc2ccc(Cl)cc2F)C(=O)N[C@@H]2C(=O)N3C[C@H](O)C[C@H]3C(=O)N3CCCC[C@H]3C(=O)N[C@@H](C)C(=O)N3C[C@H](C)C[C@H]3C(=O)O[C@H]2C)c1,9.57% (active)
16,O=C(NCCCNC(=O)OCc1ccc2cccc(O)c2n1)OCc1ccc2cccc(O)c2n1,40.4% (inactive)
17,CCN(CC)CCCC(C)Nc1ccnc2cc(Cl)c(SCc3ccccc3)cc12 (configuration not stated),20.4% (inactive)
18,Cc1ccc(C2=C/C(=C/c3ccc(Br)cc3)C(=O)N2CCc2ccc(S(N)(=O)=O)cc2)cc1,95.9% (inactive)
